Assay in all cases: DAPPL (digital affinity profiling via proximity ligation, sequencing); 10 mM Tris-HCl pH 7.5, 50 mM NaCl, 1 mM DTT, 4% glycerol, room temperature, 30 min; GST-TFs on glutathione beads, 16-mer random dsDNA library, 0.1% formaldehyde crosslink after washing; high values mean tight binding
Experiment [1] addresses ELF1 (Homo sapiens, UniProt P32519 1-619). The settings on record: protein: recombinant; tags: N-terminal GST; dsDNA, one strand shown. A digest of the protocol:
(§1)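 A tag-only sample was pooled with DNA-barcoded human transcription factors that had been expressed in yeast as GST fusions and captured on glutathione beads. The pools were incubated for 30 min at room temperature with 200 nmole of a random double-stranded 16-mer DNA library in Tris/NaCl/DTT/glycerol buffer, then washed, crosslinked with 0.1% formaldehyde, proximity-ligated (BsaI/T4 ligase, 1 h, 37 °C), PCR-amplified and sequenced on an Illumina NextSeq500. Binding signal is each hexamer's read frequency for a factor divided by its frequency for the tag-only sample.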

The target of experiment [2] is SPI1 (Homo sapiens, UniProt P17947 1-270). The settings on record: protein: recombinant; tags: N-terminal GST; dsDNA, one strand shown. A digest of the protocol:
as §1

Experiment [3] addresses SPIB (Homo sapiens, UniProt Q01892 1-262). The settings on record: protein: recombinant; tags: N-terminal GST; dsDNA, one strand shown. The gist of the method:
as §1

Experiment [4] addresses HSF1 (Homo sapiens, UniProt Q00613 1-529). The note with it: protein: recombinant; tags: N-terminal GST; chain copies: 3; dsDNA, one strand shown. A digest of the protocol:
as §1

Experiment [5] has as its target T1, SPIC (Homo sapiens, UniProt Q8N5J4 1-248).
T1 sequence: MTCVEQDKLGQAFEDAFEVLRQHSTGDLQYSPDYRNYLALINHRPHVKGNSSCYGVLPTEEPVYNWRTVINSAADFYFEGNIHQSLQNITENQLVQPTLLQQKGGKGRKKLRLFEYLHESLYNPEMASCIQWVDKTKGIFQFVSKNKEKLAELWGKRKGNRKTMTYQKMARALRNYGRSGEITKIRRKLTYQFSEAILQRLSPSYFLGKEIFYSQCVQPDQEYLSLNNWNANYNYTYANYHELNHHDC
The settings on record: protein: recombinant; tags: N-terminal GST; dsDNA, one strand shown. The gist of the method: as §1

In experiment [6] the target is ELF4 (Homo sapiens, UniProt Q99607 1-663). The note with it: protein: recombinant; tags: N-terminal GST; dsDNA, one strand shown. A digest of the protocol:
as §1

Experiment [7] addresses T2, ELK4 (Homo sapiens, UniProt P28324-2 1-405).
T2 sequence: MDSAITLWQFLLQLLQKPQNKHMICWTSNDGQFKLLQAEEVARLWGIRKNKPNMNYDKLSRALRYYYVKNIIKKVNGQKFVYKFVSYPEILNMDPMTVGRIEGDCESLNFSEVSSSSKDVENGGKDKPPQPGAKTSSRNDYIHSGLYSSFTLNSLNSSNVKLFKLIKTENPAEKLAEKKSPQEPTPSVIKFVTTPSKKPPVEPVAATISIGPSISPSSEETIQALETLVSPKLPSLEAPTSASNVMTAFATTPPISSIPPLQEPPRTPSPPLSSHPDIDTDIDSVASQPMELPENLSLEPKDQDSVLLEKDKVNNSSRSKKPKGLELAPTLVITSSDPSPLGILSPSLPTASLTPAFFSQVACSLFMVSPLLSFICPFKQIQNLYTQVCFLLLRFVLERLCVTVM
The note with it: protein: recombinant; tags: N-terminal GST; dsDNA, one strand shown. A digest of the protocol:
as §1

Experiment [8] has as its target T3, ETV3L (Homo sapiens, UniProt Q6ZN32 1-361).
T3 sequence: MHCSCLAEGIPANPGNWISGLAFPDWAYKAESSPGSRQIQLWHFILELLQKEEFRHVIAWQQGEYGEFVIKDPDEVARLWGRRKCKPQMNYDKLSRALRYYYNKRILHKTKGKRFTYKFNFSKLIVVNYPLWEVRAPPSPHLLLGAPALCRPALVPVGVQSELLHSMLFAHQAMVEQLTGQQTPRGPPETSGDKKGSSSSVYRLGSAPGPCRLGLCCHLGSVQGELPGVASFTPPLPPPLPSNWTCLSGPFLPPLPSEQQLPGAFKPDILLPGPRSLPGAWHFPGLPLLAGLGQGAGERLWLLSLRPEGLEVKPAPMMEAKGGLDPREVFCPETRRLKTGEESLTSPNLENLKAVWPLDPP
The settings on record: protein: recombinant; tags: N-terminal GST; dsDNA, one strand shown. A digest of the protocol: as §1

Experiment [9] deals with T4, ETS2 (Homo sapiens, UniProt P15036 1-469).
T4 sequence: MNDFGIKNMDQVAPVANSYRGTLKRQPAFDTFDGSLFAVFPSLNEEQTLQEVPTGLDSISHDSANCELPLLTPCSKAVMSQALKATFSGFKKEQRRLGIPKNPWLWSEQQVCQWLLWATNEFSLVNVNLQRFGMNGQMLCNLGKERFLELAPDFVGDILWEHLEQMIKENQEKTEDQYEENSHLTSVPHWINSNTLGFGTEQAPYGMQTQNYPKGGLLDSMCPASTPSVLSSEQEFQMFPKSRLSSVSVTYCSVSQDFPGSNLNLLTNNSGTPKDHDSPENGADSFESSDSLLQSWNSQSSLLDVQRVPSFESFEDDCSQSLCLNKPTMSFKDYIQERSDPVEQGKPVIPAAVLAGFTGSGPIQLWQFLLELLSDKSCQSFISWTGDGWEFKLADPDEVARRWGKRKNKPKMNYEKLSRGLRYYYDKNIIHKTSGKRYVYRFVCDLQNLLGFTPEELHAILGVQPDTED
The settings on record: protein: recombinant; tags: N-terminal GST; dsDNA, one strand shown. The gist of the method: as §1

Experiment [10] has as its target T5, ELK1 (Homo sapiens, UniProt P19419 1-428).
T5 sequence: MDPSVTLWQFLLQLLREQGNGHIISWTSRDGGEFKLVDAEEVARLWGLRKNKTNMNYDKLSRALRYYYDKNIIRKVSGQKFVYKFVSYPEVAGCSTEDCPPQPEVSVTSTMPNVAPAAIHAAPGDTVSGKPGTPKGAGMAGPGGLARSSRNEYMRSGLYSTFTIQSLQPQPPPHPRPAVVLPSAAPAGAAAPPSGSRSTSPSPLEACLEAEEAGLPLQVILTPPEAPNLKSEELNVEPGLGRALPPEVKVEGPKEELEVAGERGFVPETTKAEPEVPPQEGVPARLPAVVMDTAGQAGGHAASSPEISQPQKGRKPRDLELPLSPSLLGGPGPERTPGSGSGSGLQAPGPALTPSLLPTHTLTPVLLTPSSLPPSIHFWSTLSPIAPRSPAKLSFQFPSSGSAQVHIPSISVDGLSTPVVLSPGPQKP
The settings on record: protein: recombinant; tags: N-terminal GST; dsDNA, one strand shown. The gist of the method: as §1

For experiment [11], the target named is T6, ERG (Homo sapiens, UniProt P11308 1-479).
T6 sequence: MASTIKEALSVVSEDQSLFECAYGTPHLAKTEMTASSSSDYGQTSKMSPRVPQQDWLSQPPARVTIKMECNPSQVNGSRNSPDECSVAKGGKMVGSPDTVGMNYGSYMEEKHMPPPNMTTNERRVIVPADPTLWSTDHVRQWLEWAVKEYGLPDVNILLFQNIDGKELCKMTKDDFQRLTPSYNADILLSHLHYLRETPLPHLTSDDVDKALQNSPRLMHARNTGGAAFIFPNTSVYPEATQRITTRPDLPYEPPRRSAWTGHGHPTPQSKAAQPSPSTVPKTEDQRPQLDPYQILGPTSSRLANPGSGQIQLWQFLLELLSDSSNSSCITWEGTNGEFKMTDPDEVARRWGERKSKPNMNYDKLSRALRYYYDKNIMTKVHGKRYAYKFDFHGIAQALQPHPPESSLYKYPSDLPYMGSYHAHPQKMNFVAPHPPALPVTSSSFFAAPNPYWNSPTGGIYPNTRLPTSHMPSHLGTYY
The note with it: protein: recombinant; tags: N-terminal GST; dsDNA, one strand shown. A digest of the protocol:
as §1

Experiment [12] deals with T7, ETV2 (Homo sapiens, UniProt O00321 1-342).
T7 sequence: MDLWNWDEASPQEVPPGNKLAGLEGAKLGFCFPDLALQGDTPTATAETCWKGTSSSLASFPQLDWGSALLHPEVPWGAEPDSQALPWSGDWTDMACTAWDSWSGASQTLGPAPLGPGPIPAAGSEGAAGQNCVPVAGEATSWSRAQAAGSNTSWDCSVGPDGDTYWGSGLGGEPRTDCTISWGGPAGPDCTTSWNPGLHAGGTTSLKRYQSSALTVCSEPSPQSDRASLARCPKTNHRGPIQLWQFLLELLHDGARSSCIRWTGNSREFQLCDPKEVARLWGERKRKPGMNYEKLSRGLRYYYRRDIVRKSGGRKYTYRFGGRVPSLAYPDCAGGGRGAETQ
The settings on record: protein: recombinant; tags: N-terminal GST; dsDNA, one strand shown. The gist of the method:
as §1

The target of experiment [13] is CRX (Homo sapiens, UniProt O43186 1-299). The settings on record: protein: recombinant; tags: N-terminal GST; dsDNA, one strand shown. The gist of the method:
as §1

In experiment [14] the target is T8, ERF (Homo sapiens, UniProt P50548 1-548).
T8 sequence: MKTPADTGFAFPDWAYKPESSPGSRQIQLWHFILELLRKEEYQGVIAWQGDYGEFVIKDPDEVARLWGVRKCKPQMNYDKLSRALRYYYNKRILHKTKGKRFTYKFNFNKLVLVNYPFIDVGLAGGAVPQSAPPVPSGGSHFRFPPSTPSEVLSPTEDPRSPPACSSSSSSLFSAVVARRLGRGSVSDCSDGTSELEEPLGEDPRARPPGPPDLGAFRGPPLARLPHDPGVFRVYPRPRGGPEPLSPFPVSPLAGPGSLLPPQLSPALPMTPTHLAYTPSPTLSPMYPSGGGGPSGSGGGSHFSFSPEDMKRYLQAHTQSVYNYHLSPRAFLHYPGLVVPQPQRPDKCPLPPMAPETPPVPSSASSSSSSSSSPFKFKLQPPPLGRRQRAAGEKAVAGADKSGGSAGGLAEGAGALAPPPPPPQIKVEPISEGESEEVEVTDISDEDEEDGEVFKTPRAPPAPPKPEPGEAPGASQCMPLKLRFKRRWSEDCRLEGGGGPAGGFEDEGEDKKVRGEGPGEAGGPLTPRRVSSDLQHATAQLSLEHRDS
The note with it: protein: recombinant; tags: N-terminal GST; dsDNA, one strand shown. A digest of the protocol: as §1

In experiment [15] the target is T9, ELF5 (Homo sapiens, UniProt Q9UKW6-2 1-255).
T9 sequence: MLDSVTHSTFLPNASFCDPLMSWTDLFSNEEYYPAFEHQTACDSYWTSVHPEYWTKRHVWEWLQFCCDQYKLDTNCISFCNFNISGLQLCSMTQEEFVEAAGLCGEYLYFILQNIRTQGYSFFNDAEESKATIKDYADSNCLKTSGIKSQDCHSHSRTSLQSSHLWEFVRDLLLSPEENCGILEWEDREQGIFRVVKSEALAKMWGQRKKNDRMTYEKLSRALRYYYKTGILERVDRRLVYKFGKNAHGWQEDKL
The note with it: protein: recombinant; tags: N-terminal GST; dsDNA, one strand shown. A digest of the protocol:
as §1

The target in experiment [16] is T10, ETV3 (Homo sapiens, UniProt P41162-2 1-143).
T10 sequence: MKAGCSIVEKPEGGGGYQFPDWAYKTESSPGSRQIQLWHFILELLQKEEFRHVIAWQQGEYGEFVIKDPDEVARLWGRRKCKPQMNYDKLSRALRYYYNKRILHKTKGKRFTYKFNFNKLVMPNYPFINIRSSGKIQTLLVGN
The note with it: protein: recombinant; tags: N-terminal GST; dsDNA, one strand shown. The gist of the method: as §1

Experiment [17] deals with ETV6 (Homo sapiens, UniProt P41212 1-452). The settings on record: protein: recombinant; tags: N-terminal GST; dsDNA, one strand shown. The gist of the method:
as §1

Consider seven sequences from article PMC7862700, “An all-to-all approach to the identification of sequence-specific readers for epigenetic DNA modifications on cytosine”.

Sequence of HSF1 (Q00613 whole entry): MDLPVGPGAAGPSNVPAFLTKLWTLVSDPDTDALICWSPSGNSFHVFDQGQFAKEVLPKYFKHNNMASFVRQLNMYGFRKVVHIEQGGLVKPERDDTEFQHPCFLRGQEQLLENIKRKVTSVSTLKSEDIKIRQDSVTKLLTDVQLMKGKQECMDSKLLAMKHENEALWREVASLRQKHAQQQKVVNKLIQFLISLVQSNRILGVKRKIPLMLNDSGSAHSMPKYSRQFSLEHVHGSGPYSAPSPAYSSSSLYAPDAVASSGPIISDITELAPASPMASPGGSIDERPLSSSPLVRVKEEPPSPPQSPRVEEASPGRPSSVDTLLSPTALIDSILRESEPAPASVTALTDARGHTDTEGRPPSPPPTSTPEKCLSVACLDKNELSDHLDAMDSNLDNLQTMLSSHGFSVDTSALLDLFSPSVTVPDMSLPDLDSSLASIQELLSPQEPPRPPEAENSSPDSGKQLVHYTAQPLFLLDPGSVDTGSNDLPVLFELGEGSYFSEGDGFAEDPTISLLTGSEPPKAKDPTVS
Sequence of SPIB (Q01892 whole entry): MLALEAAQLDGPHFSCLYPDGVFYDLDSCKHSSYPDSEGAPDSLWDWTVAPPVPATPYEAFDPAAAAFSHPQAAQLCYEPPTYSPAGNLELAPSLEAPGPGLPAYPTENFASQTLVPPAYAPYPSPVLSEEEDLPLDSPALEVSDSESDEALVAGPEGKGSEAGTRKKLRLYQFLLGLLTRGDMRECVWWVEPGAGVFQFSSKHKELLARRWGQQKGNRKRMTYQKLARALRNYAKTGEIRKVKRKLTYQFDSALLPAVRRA
Sequence of CRX (O43186 whole entry): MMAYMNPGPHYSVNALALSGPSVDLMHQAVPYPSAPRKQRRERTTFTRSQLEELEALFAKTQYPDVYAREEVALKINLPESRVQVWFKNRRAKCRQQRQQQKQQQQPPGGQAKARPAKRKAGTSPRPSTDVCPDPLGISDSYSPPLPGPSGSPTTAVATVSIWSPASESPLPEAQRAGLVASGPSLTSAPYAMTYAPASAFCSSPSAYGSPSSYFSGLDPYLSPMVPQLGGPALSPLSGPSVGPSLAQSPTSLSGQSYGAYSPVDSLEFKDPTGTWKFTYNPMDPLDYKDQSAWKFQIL
Sequence of ELF1 (P32519 whole entry, the tested form may be a part): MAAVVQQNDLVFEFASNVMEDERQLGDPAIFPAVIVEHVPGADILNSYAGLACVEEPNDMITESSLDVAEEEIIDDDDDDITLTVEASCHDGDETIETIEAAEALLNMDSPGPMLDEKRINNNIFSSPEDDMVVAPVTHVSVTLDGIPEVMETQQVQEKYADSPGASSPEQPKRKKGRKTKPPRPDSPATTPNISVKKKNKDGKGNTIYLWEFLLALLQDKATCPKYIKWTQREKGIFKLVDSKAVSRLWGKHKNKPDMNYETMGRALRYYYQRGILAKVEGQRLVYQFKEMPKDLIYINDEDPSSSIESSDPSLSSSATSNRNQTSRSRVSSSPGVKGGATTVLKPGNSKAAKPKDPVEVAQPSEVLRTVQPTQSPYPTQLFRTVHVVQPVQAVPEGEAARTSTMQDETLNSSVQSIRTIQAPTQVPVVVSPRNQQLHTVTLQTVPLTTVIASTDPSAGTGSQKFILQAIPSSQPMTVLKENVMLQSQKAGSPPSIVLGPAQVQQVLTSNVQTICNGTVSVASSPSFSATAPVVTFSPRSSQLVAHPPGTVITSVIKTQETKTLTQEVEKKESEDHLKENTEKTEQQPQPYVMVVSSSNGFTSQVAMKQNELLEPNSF
Sequence of ELF4 (Q99607 whole entry): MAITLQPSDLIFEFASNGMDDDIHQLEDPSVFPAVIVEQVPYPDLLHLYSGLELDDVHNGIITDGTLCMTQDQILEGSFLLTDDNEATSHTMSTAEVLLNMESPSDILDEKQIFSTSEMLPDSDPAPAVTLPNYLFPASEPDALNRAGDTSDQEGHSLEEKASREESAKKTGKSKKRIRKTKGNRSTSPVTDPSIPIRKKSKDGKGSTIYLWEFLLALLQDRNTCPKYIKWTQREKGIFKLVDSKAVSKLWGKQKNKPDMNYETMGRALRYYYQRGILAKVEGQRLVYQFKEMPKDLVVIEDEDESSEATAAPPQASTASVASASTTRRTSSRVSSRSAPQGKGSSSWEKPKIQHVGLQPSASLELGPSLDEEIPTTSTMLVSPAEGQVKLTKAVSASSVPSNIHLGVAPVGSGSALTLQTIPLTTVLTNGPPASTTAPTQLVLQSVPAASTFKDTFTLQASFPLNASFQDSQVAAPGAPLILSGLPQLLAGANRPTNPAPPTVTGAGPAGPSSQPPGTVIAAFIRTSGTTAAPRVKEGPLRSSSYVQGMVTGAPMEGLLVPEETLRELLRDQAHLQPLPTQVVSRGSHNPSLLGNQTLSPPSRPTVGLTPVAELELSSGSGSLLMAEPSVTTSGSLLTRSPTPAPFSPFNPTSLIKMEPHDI
Sequence of ETV6 (P41212 whole entry): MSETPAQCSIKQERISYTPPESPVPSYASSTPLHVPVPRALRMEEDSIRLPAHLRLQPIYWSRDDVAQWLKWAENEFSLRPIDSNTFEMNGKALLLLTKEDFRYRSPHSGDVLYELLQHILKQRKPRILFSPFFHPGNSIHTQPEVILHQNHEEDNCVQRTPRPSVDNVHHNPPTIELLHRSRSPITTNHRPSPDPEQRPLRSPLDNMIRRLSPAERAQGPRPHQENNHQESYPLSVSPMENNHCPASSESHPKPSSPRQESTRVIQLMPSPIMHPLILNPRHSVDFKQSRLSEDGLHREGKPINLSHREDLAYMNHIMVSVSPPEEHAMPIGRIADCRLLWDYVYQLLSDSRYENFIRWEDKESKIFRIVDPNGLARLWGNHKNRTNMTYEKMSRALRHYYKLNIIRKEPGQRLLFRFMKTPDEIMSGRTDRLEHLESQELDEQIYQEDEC

As to TGAAAG, the binding signal was 1.05 fold enrichment (6-mer frequency, TF over GST control) in experiment [1]; 1.05 fold enrichment (6-mer frequency, TF over GST control) in experiment [2]; 1.04 fold enrichment (6-mer frequency, TF over GST control) in [3]; 1.08 fold enrichment (6-mer frequency, TF over GST control) in [4]; 1.01 fold enrichment (6-mer frequency, TF over GST control) in experiment [5]; 1.01 fold enrichment (6-mer frequency, TF over GST control) in experiment [6]. The binding signal is 1.06 fold enrichment (6-mer frequency, TF over GST control) in experiment [7]; 1.04 fold enrichment (6-mer frequency, TF over GST control) in [8]; 1.01 fold enrichment (6-mer frequency, TF over GST control) in experiment [9].
As to CGAAGA, in [4], the binding signal is 1.19 fold enrichment (6-mer frequency, TF over GST control).
Still for that read-out and setting: the value for AGGTTC was 1.18 fold enrichment (6-mer frequency, TF over GST control).
Turning to TCCGAG, in experiment [4], the binding signal is 1.03 fold enrichment (6-mer frequency, TF over GST control).
On the same count and under the same terms, with GAGAAG the figure was 1.22 fold enrichment (6-mer frequency, TF over GST control); with ACAGAA, 1.27 fold enrichment (6-mer frequency, TF over GST control).
As for AGTATA, the binding signal in [10] was 1.05 fold enrichment (6-mer frequency, TF over GST control); in experiment [11], 1 fold enrichment (6-mer frequency, TF over GST control); in [2] it was 1.04 fold enrichment (6-mer frequency, TF over GST control); in experiment [4] it was 1.01 fold enrichment (6-mer frequency, TF over GST control); in [5], 1.07 fold enrichment (6-mer frequency, TF over GST control); in experiment [7] it was 1.03 fold enrichment (6-mer frequency, TF over GST control). Besides, the binding signal is 1.06 fold enrichment (6-mer frequency, TF over GST control) in experiment [12]; 1.07 fold enrichment (6-mer frequency, TF over GST control) in experiment [13]; 1.01 fold enrichment (6-mer frequency, TF over GST control) in experiment [14]; 1.02 fold enrichment (6-mer frequency, TF over GST control) in experiment [8]; 1.03 fold enrichment (6-mer frequency, TF over GST control) in experiment [15]; 1 fold enrichment (6-mer frequency, TF over GST control) in [16]. Besides, the binding signal in experiment [17] is 1.06 fold enrichment (6-mer frequency, TF over GST control).
